# Test results published in the supplement of paper PMC8728848.
# This excerpt belongs to a sample that is enriched for the strongest signals.
# B1: CREG (Mus musculus), O88668 (protein)
# chain: MAARAPELARSLLAALLAPALVALLVSPASGRGGRDHGDWDVDRRLPPLPPREDGPRVARFVTHVSDWGSLATISTIKEVRGWPFADIISISDGPPGEGTGEPYMYLSPLQQAVSDLQENPEATLTMSLAQTVYCRNHGFDPQSPLCVHIMMSGTVTKVNKTEEDYARDSLFVRHPEMKHWPSSHNWFFAKLKISRIWVLDYFGGPKVVTPEEYFNVTLQ
# How the values were obtained:
# Experiment in all cases: glycan array binding signal (z-score within array); higher = stronger binding
# Details in all cases: glycan notation: IUPAC condensed, linker removed
# [1] = target: Fuc(a1-2)Gal6S(b1-4)GlcNAc
# How it was run: (§1)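 Glycan array binding is given as a within-array Z-score, which can be read as non-binding when negative. The arrays, 3228 of them, came from the Consortium for Functional Glycomics database and were retained only where the protein sequence was available. Z-scores were averaged across arrays of the same protein sequence at different concentrations or buffers and across linkers.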
# [2] = target: Fuc(a1-2)[Gal(a1-3)]Gal(b1-4)GlcNAc(b1-2)Man(a1-3)[Fuc(a1-2)[Gal(a1-3)]Gal(b1-4)GlcNAc(b1-2)Man(a1-6)]Man(b1-4)GlcNAc(b1-4)GlcNAc
# How it was run: as §1
# [3] = target: Fuc(a1-2)[GalNAc(a1-3)]Gal(b1-4)Glc
# How it was run: as §1
# [4] = target: Fuc(a1-3)[Gal(b1-4)]GlcNAc(b1-4)Gal(b1-4)[Fuc(a1-3)]GlcNAc
# How it was run: as §1
# [5] = target: Gal(a1-3)Gal(b1-3)GlcNAc(b1-2)Man(a1-3)[Gal(a1-3)Gal(b1-3)GlcNAc(b1-2)Man(a1-6)]Man(b1-4)GlcNAc(b1-4)GlcNAc
# How it was run: as §1
# Gal(b1-3)Gal = target: Gal(b1-3)Gal
# How it was run: as §1
# [6] = target: Gal(b1-3)Gal(b1-4)GlcNAc(b1-2)Man(a1-3)[Gal(b1-3)Gal(b1-4)GlcNAc(b1-2)Man(a1-6)]Man(b1-4)GlcNAc(b1-4)GlcNAc
# How it was run: as §1
# [7] = target: Gal(b1-3)[Fuc(a1-4)]GlcNAc(b1-2)Man(a1-3)[Gal(b1-3)[Fuc(a1-4)]GlcNAc(b1-2)Man(a1-6)]Man(b1-4)GlcNAc(b1-4)GlcNAc
# How it was run: as §1
# [8] = target: Gal(b1-4)GalNAc(a1-3)[Fuc(a1-2)]Gal(b1-4)GlcNAc
# How it was run: as §1
# [9] = target: Gal(b1-4)GlcNAc(b1-2)Man(a1-3)Man(b1-4)GlcNAc(b1-4)GlcNAc
# How it was run: as §1
# Gal3S(b1-3)GalNAc = target: Gal3S(b1-3)GalNAc
# How it was run: as §1
# Gal3S(b1-4)GlcNAc6S = target: Gal3S(b1-4)GlcNAc6S
# How it was run: as §1
# Gal3S6S(b1-4)GlcNAc = target: Gal3S6S(b1-4)GlcNAc
# How it was run: as §1
# Gal3S6S(b1-4)GlcNAc6S = target: Gal3S6S(b1-4)GlcNAc6S
# How it was run: as §1
# [10] = target: GlcNAc(b1-2)Gal(b1-3)GalNAc
# How it was run: as §1
# [11] = target: GlcNAc(b1-2)Man(a1-3)[GlcNAc(b1-2)Man(a1-6)]Man(b1-4)GlcNAc(b1-4)GlcNAc
# How it was run: as §1
# [12] = target: GlcNAc(b1-2)Man(a1-3)[GlcNAc(b1-2)Man(a1-6)]Man(b1-4)GlcNAc(b1-4)[Fuc(a1-6)]GlcNAc
# How it was run: as §1
# [13] = target: GlcNAc(b1-3)Gal(b1-3)GalNAc
# How it was run: as §1
# [14] = target: GlcNAc(b1-3)[GlcNAc(b1-4)][GlcNAc(b1-6)]GlcNAc
# How it was run: as §1
# [15] = target: GlcNAc(b1-3)[GlcNAc(b1-6)]Gal(b1-4)GlcNAc
# How it was run: as §1
# GlcNAc(b1-6)GalNAc = target: GlcNAc(b1-6)GalNAc
# How it was run: as §1
# Kdn(a2-3)Gal(b1-3)GalNAc = target: Kdn(a2-3)Gal(b1-3)GalNAc
# How it was run: as §1
# [16] = target: Neu5Ac(a2-3)Gal(b1-3)GalNAc(b1-3)Gal(a1-4)Gal(b1-4)Glc
# How it was run: as §1
# [17] = target: Neu5Ac(a2-3)Gal(b1-3)[Fuc(a1-4)]GlcNAc
# How it was run: as §1
# [18] = target: Neu5Ac(a2-3)Gal(b1-4)GlcNAc6S
# How it was run: as §1
# [19] = target: Neu5Ac(a2-3)Gal(b1-4)[Fuc(a1-3)]GlcNAc(b1-3)GalNAc
# How it was run: as §1
# [20] = target: Neu5Ac(a2-3)Gal(b1-4)[Fuc(a1-3)]GlcNAc(b1-6)[Neu5Ac(a2-3)Gal(b1-3)]GalNAc
# How it was run: as §1
# [21] = target: Neu5Ac(a2-6)Gal(b1-4)GlcNAc(b1-3)Gal(b1-4)GlcNAc
# How it was run: as §1
# [22] = target: Neu5Ac(a2-6)GlcNAc(b1-4)GlcNAc(b1-4)GlcNAc
# How it was run: as §1
# Neu5Ac(a2-8)Neu5Ac = target: Neu5Ac(a2-8)Neu5Ac
# How it was run: as §1
# [23] = target: Neu5Gc(a2-3)Gal(b1-3)[Fuc(a1-4)]GlcNAc
# How it was run: as §1
binder,measurement,setting,value
B1,glycan array binding signal (z-score),[1],-0.138
same,glycan array binding signal (z-score),[2],2.76
same,glycan array binding signal (z-score),[3],0.375
same,glycan array binding signal (z-score),[4],2.95
same,glycan array binding signal (z-score),[5],3.49
same,glycan array binding signal (z-score),Gal(b1-3)Gal,0.033
same,glycan array binding signal (z-score),[6],0.416
same,glycan array binding signal (z-score),[7],6.79
same,glycan array binding signal (z-score),[8],0.494
same,glycan array binding signal (z-score),[9],-0.442
same,glycan array binding signal (z-score),Gal3S(b1-3)GalNAc,0.036
same,glycan array binding signal (z-score),Gal3S(b1-4)GlcNAc6S,0.604
same,glycan array binding signal (z-score),Gal3S6S(b1-4)GlcNAc,1.52
same,glycan array binding signal (z-score),Gal3S6S(b1-4)GlcNAc6S,2.03
same,glycan array binding signal (z-score),[10],-0.651
same,glycan array binding signal (z-score),[11],0.15
same,glycan array binding signal (z-score),[12],3.8
same,glycan array binding signal (z-score),[13],3.22
same,glycan array binding signal (z-score),[14],2.23
same,glycan array binding signal (z-score),[15],-0.627
same,glycan array binding signal (z-score),GlcNAc(b1-6)GalNAc,-0.035
same,glycan array binding signal (z-score),Kdn(a2-3)Gal(b1-3)GalNAc,0.66
same,glycan array binding signal (z-score),[16],-0.096
same,glycan array binding signal (z-score),[17],-0.737
same,glycan array binding signal (z-score),[18],1.38
same,glycan array binding signal (z-score),[19],3.4
same,glycan array binding signal (z-score),[20],4.66
same,glycan array binding signal (z-score),[21],0.227
same,glycan array binding signal (z-score),[22],0.386
same,glycan array binding signal (z-score),Neu5Ac(a2-8)Neu5Ac,-0.211
same,glycan array binding signal (z-score),[23],-0.132
